NS1 inh = influenza NS1 inhibition. Potency, µM (series often up to 46.1 µM), inactives show at the top dose activity, positive = more growth. hit rate 0.4% among 270,000. AID 2326; calls by dose curve; also: potency is read from the fitted curve at half-maximal effect; actives are rising curves; nearly all actives have a fitted effect of over 50% in size
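Compounds were scored for reversing the slow growth caused by influenza A NS1 in S. cerevisiae, measured by optical density at 600 nm. Assay medium contained 2% galactose at pH 6.0; NS1-free yeast of the same strain were the positive control.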
Giardia FBPA inh = blocks Giardia fructose-bisphosphate aldolase activity. A8B2U2. purified Giardia FBPA. Potency, µM (highest dose often 59.6 µM), for the others: top-dose activity, negative = inhibition, usual class: inhibitors. hit rate 0.71% among 290,000; also: potency is read from the fitted curve at half-maximal effect; % is scaled to controls: 0 for no effect and ±100 for the full control effect; nearly all actives have a fitted effect of over 55% in size
Target sequence (A8B2U2 whole entry, looked up): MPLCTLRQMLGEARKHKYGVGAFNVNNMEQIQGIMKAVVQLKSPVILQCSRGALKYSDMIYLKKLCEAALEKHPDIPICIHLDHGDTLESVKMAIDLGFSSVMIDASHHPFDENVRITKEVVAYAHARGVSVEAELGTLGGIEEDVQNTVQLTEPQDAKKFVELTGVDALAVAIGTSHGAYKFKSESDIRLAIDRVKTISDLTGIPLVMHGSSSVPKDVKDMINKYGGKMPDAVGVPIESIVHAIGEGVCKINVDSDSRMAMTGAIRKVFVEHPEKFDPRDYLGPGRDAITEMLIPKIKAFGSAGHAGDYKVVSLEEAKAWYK
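40 nM FBPA preincubated 10 min at RT with compound (up to 57.5 uM final), then substrate plus GAPDH/TPI/NAD/arsenate coupling and diaphorase/resazurin added. Fluorescence read after 20 min at RT, 525/598 nm.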
Shiga inhibitor = inhibitors of Shiga toxin in Vero cells; hit rate 9.2% among 290,000; AID 2315; Vero cells, Shiga toxin protein synthesis inhibition reporter; inhibition, % at 38.7 µM; in the data active = inhibition mostly above about 28%, no sharp cut-off; inactive = mostly below about 43%; also: 0% is about no effect
CHX counter = counter-screen for Shiga toxin inhibitors: cycloheximide protein synthesis inhibition; cell reporter, cycloheximide protein synthesis inhibition counterscreen; max response, %; hit rate 12% among 300,000; in the data active = max response mostly above about 13%, no sharp cut-off; inactive = mostly below about 14%; also: read at 38.3 µM for the half of the compounds with a filed dose; 0% is about no effect
Pf growth 48h = P. falciparum growth inhibition at 48 hours (one generation) | P. falciparum luciferase growth in erythrocytes, 48 h | Potency, µM (series often up to 28.7 µM), inactives show top-dose activity change, negative = inhibition, actives largely listed as inhibitors | hit rate 5.9% among 310,000 | AID 504832; also: potency is read from the fitted curve at half-maximal effect; % is scaled to controls: 0 for no effect and ±100 for the full control effect
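Compounds are pin-transferred into medium, infected erythrocytes (2% hematocrit, 0.1% parasitemia final) are added, and plates sit one parasite generation at 37 C in 5% CO2. Detection reagent is then added and luminescence measured.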
Pf growth 96h = P. falciparum growth inhibition at 96 hour, primary screen for plastid delayed-death inhibitors; Potency, µM (highest dose often 28.7 µM), inactives show at the highest dose activity change, negative = inhibition, most hits filed as inhibitors; hit rate 6.9% among 320,000; P. falciparum luciferase reporter growth, 96 h; AID 504834; also: potency is read from the fitted curve at half-maximal effect; % is scaled to controls: 0 for no effect and ±100 for the full control effect
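Infected RBCs, 2% Hct / 0.05% parasitemia final; luciferase-reporter P. falciparum; cpd 96 h, 37 C, 5% CO2; luciferase detection reagent; luminescence.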
An asterisk follows results filed as active; i = inactive; ? = inconclusive; . = no result shown; + = active, no number. Only some compounds are listed: those with a hit (about 21% of all), similar ones and a draw of the others. Unless noted, calls follow the shape of the dose curve; as a rule, active = well fitted curve in the direction sought with a large enough effect; inconclusive = small, poorly fitted or top-dose-only effect, or another doubt; inactive = no such curve, though single readings can be large; an effect the other way counts as inactive or inconclusive.

SMILES	NS1 inh	Giardia FBPA inh	Shiga inhibitor	CHX counter	Pf growth 48h	Pf growth 96h
Cc1cc(C)n(CC(O)COCc2ccccc2)n1 (centres undefined)	3%	3%	23	-2	6%	12µM*
CN(CC(=O)Nc1ccc(Cl)cc1)C(=O)CCc1c[nH]c2ccccc12	0%	5%	-5	-3	19%	16%
COc1ccccc1C(CC(=O)Nc1ccccc1C)c1ccc(OC(C)C)cc1 (centres undefined)	-3%	-4%	-8	6	15µM*	?
c1ccc(Cn2nnnc2C(c2cccs2)N2CCSCC2)cc1 (centres undefined)	-9%	-2%	-4	1	?	?
Cc1n(C)c2cc(Cl)ccc2[n+]1Cc1ccccc1	.	1%	-20	-2	2.9µM*	22%
Cc1cccc(C)c1OCC(=O)Nc1ccc2c(c1)OCCO2	-10%	.	82*	26	27%	12µM*
NCCC[C@@H](CC(=O)N[C@@H]1CCCC[C@H]1C(=O)N[C@H](CC(=O)N[C@@H](CCC(=O)O)CC(=O)O)Cc1ccccc1)NC(=O)C[C@H](CO)NC(=O)[C@@H]1CCCC[C@H]1N	.	-27%	.	.	.	.
Cc1ccc(OC(=O)c2cc(C)nn2C(C)(C)C)cc1	3%	6%	-8	-1	32%	47%
Cc1ccc(S(=O)(=O)N2CCCCC2)cc1NC(=O)CSc1nccn1C	.	4%	27	-1	-2%	-20%
CCOC(=O)c1c(N)sc(C(=O)Nc2ccccc2)c1C	-34%	-7%	73*	26*	79%	7%
Nc1ncnc(N2CCc3ccccc32)c1[N+](=O)[O-]	-4%	0%	-8	2	?	?
Cc1nn(CCCC(=O)NCc2ccc(F)cc2)c(=O)c2nccn12	-1%	7%	2	-1	38%	17%
O=C(COC(=O)/C=C/c1cccs1)Nc1nc(-c2cccc(Br)c2)cs1	-3%	7%	4	6	-1%	33%
CCn1c(SCC(=O)C(C)(C)C)nnc1-c1cnccn1	-3%	0%	1	-1	-25%	8%
CCCOC(=O)c1c(N)sc(C(=O)OCC)c1C	-2%	-3%	+	37*	74%	131%
CSCCOC(=O)c1[nH]c2c(c1C)C(=O)CC(c1ccco1)C2 (centres undefined)	0%	0%	-5	-3	?	3.7µM*
Cc1onc(-c2ccccc2)c1C(=O)Nc1nc(-c2ccc(F)c(F)c2)cs1	-12%	-3%	69	18	?	-18%
CC(=O)c1sc(NC(=O)c2ccc3c(c2)OCO3)nc1C	-7%	.	82*	43*	165%	?
Cc1ccc(NC(=O)Cn2ccc(=O)[nH]c2=O)cc1	-16%	10%	41	30*	22%	46%
COc1ccc(N2CCN(C(=O)c3cc(C4CC4)nn3-c3ccccc3)CC2)cc1	.	.	.	.	-23%	?
O=C(Cn1nc(-c2ccccc2)ccc1=O)N1CCCCC1	-1%	-6%	-5	-5	-8%	3%
COc1ccc(-c2noc(-c3ccccc3C(=O)Nc3cccc(OC)c3)n2)cc1	7%	-3%	24	3	?	?
Oc1ccccc1-c1nc(/C=C/c2ccccc2)nn1-c1ccccc1	16%	-7%	33	23*	?	0%
O=C(N/N=C/c1ccccc1)c1[nH]ncc1Br	.	-6%	110*	44*	148%	-7%
CCn1cc(C(=O)N[C@H](C)c2ccccc2)c(=O)c2cc(F)c(N3CCN(C)CC3)cc21	2%	7%	-9	-3	.	12µM*
SMILES	NS1 inh	Giardia FBPA inh	Shiga inhibitor	CHX counter	Pf growth 48h	Pf growth 96h
Cn1c(N)c(S(=O)(=O)N2CCCC2)c(=O)n(C)c1=O	3%	0%	-11	-2	6%	33%
O=C(COC(=O)c1cccnc1Cl)NCc1cccs1	.	5%	33	37*	i	13%
COC(=O)C1=C(c2ccc3ccccc3c2)C[C@@H]2CC[C@H]1N2C(=O)NCc1ccc(F)cc1	.	.	.	.	8.3µM*	?
C=CCNc1nc(C)c(CNc2c(C)cc(C)cc2C)nc1C#N	-34%	-2%	.	1	?	?
CCc1cc2c(CN3CCN(CCO)CC3)cc(=O)oc2cc1O	-1%	20%	20	2	13µM*	?
COc1cc(S(=O)(=O)Nc2cccc3cn[nH]c23)c(OC)cc1C	-17%	.	-22	-4	10µM*	2.9µM*
CCOC(=O)Cc1csc(NC(=O)c2cccs2)n1	-50%	-4%	30	24*	30%	.
O=C(c1cccc(C(=O)N(c2ccccn2)C2CCCCC2)c1)N(c1ccccn1)C1CCCCC1	6%	-1%	43	-6	12µM*	-27%
CC(NC(=O)COc1ccccc1Cl)c1ccccc1 (centres undefined)	-1%	2%	-5	-2	9%	8%
O=C(/C=C\c1ccc2c(c1)OCO2)CC1(O)C(=O)Nc2ccccc21 (centres undefined)	?	4%	-4	6	26%	-18%
OCC1(CCc2ccccc2)CCN(Cc2ccccc2Cl)CC1	3%	1%	-14	-1	?	66%
Cc1cccc(Nc2nc(N)c([N+](=O)[O-])c(NCCO)n2)c1	0%	-1%	-9	-3	?	?
C/C(=N\N1C(=O)c2ccccc2NC1c1ccco1)c1ccccc1O (centres undefined)	-3%	-1%	65*	32*	43%	17%
CCC(=O)N1CCc2cc(S(=O)(=O)CCC(=O)NC3CCCCC3)ccc21	5%	.	16	-3	-7%	2.6µM*
Cc1ccc(NC(=O)Cn2nc(C(=O)Nc3ccc(C)cc3)ccc2=O)cc1	-5%	5%	-3	15	-16%	13µM*
C=CCOC(=O)N[C@H](/C(C(=O)OC)=C(\C)NCc1ccccc1)c1cccc(OC)c1	.	-2%	.	.	.	.
O=C(CSc1ccccc1)Nc1cc(S(=O)(=O)N2CCOCC2)ccc1N1CCOCC1	0%	3%	-8	-2	?	?
CN(C)[C@@H]1C(=O)C(C(N)=O)=C(O)[C@@]2(O)C(=O)C3=C(O)c4c(O)ccc(Cl)c4[C@@](C)(O)[C@H]3C[C@@H]12	-10%	-6%	-7	-3	?	-26%
C=C(C)CSc1nncn1/N=C/c1ccc(OC)cc1	-57%	-19%	141*	55*	10%	0%
Cc1cccc(CC(=O)NCC(=O)NCc2cc(=O)n(C)c(=O)n2C)c1	10%	-1%	19	-1	11%	36%

Assay outcomes deposited in PubChem BioAssay by National Center for Advancing Translational Sciences (NCATS).
